Rpn11 block = Rpn11 (PSMD14) deubiquitinase inhibitors, primary screen, biochemical, fluorescence polarization, uHTS | human 26S proteasome, Ub4-pepOG fluorescence polarization; 20S core pre-blocked with epoxomicin | inhibition, % at 20 µM | 0.59% of 360,000 active;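 active means inhibition at 20 µM, scaled to each plate's controls, above about 33%, limit read from the data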
PHOSPHO1 inh = PubChem AID 1565 | inhibition, % at 13.3 µM | 1.1% of 290,000 active | recombinant PHOSPHO1, absorbance phosphatase assay; in the data active means inhibition above about 60%
HNF4A DNA FP = change in binding of human HNF4A to DNA, primary screen, biochemical, fluorescence polarization, FITC-DNA | Hepatocyte nuclear factor 4-alpha (Homo sapiens), P41235 | AID 1224865, 2016 | 0.3% of 360,000 active | activity change, % at 10 µM | 1 h; in the data active means activity change above about 30%, passing the limit was not always enough
TPT1 inh = Candida albicans TPT1 enzyme inhibitors, primary screen, biochemical, fluorescence polarization. recombinant caTPT1, FP RNA substrate dephosphorylation. inhibition, % at 5 µM. 0.81% of 300,000 active;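 active means inhibition above the mean of all tested compounds plus 3 SD, set per screening campaign, cut at about 24% in these data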
CendR NRP1 mod = modulators of CendR peptide binding to NRP-1, primary screen, biochemical, fluorescence polarization, uHTS; FAM-RPARPAR peptide binding to NRP-1; inhibition, % at 25 µM; 0.85% of 360,000 active;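 active means inhibition or corrected inhibition above about 18%, plus a signal ratio from 0.5 to 1.5, limit read from the data, passing the limit was not always enough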
Target sequence (O14786 whole entry, looked up): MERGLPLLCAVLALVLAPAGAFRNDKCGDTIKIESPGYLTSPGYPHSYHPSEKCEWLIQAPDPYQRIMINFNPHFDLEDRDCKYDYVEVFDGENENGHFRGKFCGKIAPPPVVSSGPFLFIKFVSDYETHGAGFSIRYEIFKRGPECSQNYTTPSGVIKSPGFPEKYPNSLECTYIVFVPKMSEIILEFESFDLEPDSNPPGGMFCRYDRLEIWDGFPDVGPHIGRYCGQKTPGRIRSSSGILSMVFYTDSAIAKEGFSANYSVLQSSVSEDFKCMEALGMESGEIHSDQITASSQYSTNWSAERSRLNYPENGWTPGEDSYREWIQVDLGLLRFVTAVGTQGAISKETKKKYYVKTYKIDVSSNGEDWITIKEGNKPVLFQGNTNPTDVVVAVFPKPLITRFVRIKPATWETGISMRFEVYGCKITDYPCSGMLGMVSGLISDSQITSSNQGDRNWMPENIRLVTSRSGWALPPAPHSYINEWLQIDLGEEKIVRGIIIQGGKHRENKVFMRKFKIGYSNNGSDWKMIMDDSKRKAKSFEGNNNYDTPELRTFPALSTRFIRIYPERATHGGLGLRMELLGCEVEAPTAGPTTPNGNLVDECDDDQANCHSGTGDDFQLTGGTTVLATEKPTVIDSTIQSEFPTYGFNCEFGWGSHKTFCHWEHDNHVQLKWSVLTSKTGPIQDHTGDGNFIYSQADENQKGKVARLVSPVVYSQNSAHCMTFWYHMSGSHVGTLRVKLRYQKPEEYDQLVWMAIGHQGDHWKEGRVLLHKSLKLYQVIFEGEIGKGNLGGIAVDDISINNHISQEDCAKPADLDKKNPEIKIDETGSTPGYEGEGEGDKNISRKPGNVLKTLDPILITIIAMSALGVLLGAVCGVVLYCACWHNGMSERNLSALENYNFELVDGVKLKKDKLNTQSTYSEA
Fh CTSL1 inh = Fasciola hepatica cathepsin L1 inhibitors, primary screen, counter-screen for PFM18AAP inhibitor project, biochemical, QFRET, fluorogenic peptide substrate; recombinant F. hepatica cathepsin L1, Z-Leu-Arg-MCA fluorescence; inhibition, % at 5.96 µM; 0.49% of 300,000 active;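 active means inhibition above the mean of all tested compounds plus 3 SD, set per screening campaign, cut at about 17% in these data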
Large screens that a line does not name were inactive. Shown are actives, neighbours in structure and some others; about 3.3% of the full set was active somewhere.

CN=C(c1ccco1)n1c(=S)nc(-c2ccco2)n(C)c1=S	PHOSPHO1 inh 89.4
CC1CCC(C(=O)NC(C(=O)NCCN2CCC(C)CC2)C(C)C)CC1 (centres undefined)	none (no result: TPT1 inh, Fh CTSL1 inh)
O=C(Nc1ccccc1N1CCOCC1)[C@@H]1O[C@H](CO)[C@H](O)[C@H](O)[C@H]1O	CendR NRP1 mod 32 (no result: PHOSPHO1 inh, TPT1 inh, Fh CTSL1 inh)
COc1cc2c(cc1OC)C(c1ccccc1)N(C(=O)CCl)CC2 (centres undefined)	Fh CTSL1 inh 30.7
CC(Sc1nnc(C(F)(F)F)n1C)C(=O)Nc1ccc(S(N)(=O)=O)cc1 (centres undefined)	none
COc1ccc(Cl)cc1NC(=O)C1(c2cccs2)CCOCC1	none
CC(=O)C1=C(NC(=O)c2ccccc2F)C[C@@H]2[C@H]1C2(C)C	CendR NRP1 mod 17
O=C(COc1cccnc1[N+](=O)[O-])N1CCc2ccccc2C1	PHOSPHO1 inh 60.9
Cc1onc(-c2c(F)cccc2Cl)c1C(=O)N(Cc1ccccc1)C(C)C	none
CCOc1ccc(OCC(=O)c2c(O)c3ccccc3oc2=O)cc1	PHOSPHO1 inh 68.5
COc1cccc(NC(=O)[C@H](C)NC(=O)N2CCn3c2nc2ccccc23)c1	PHOSPHO1 inh 64.9
CCN(C(=O)COc1ccc(F)cc1Br)c1c(N)n(Cc2ccccc2)c(=O)[nH]c1=O	none (no result: PHOSPHO1 inh, TPT1 inh, Fh CTSL1 inh)
CN(C)c1ccc(NC(=O)c2ccc3nsnc3c2)cc1	PHOSPHO1 inh 74.4
O=C(O)CSCC(=O)Nc1cc(C(F)(F)F)ccc1Cl	none
Cc1ccccc1OCC1Cc2c(nc(N)c(C#N)c2N)O1 (centres undefined)	CendR NRP1 mod 53
O=C(NNS(=O)(=O)c1ccc(Br)cc1)c1cccs1	none
Cc1cc[n+](-c2[nH]c(=O)sc2/C=N/NC([S-])=Nc2ccccc2)cc1	CendR NRP1 mod 55.0
COc1ccc(Cl)cc1NC(=O)COC(=O)CNC(=O)C1CCCCC1	none (no result: PHOSPHO1 inh, TPT1 inh, Fh CTSL1 inh)
CC1CCN(C(=O)N[C@@H](Cc2ccccc2)C(=O)O)CC1	CendR NRP1 mod 20
Cc1ccc(S(=O)(=O)N2[C@@H](c3ccc(F)cc3)C(C(=O)O)=C[C@H]2CC2CCCC2)cc1	none (no result: PHOSPHO1 inh, TPT1 inh, Fh CTSL1 inh)
CC(C)(C)c1cc(CP(=O)(c2ccccc2)c2ccccc2)cc(C(C)(C)C)c1O	none
O=[N+]([O-])c1cccc(/C=N\N=C2c3ccccc3-c3ccccc32)c1O	none
COC1(c2ccccc2)NC(=S)NN=C1c1ccccc1 (centres undefined)	PHOSPHO1 inh 75.2
O=c1[nH]c2ccccc2nc1/C=C/c1ccccc1	none
CCO[C@@H]1OC(C(=O)NCc2ccccc2)=C[C@H](C)[C@H]1CCCO	CendR NRP1 mod 26.4
CCOC(=O)CSc1nc2sc3c(c2c(=O)[nH]1)CC(C)(CC)OC3 (centres undefined)	PHOSPHO1 inh 81.0
CCn1c(SCC(=O)N2CCN(c3ccccc3F)CC2)nnc1-c1ccoc1C	none
Cc1ccc(-n2c(-c3cccnc3)n[nH]c2=S)c(C)c1	PHOSPHO1 inh 60
CCn1c(SCc2cccc(C)c2)nnc1-c1ccc(C)cc1	PHOSPHO1 inh 68.9
N/C(=N\OS(=O)(=O)c1ccc(Br)cc1)c1ccncc1	Fh CTSL1 inh 29.0
CCC(CC)N1CCN(CC2CC=CCC2)CC1 (centres undefined)	CendR NRP1 mod 23
CN(C(=O)c1ccc(NC(=O)Cc2ccc([N+](=O)[O-])cc2)cc1)C1CCCC1	none (no result: PHOSPHO1 inh, TPT1 inh, Fh CTSL1 inh)
Oc1ccc2[nH]cnc2c1CN1CCCCC1	CendR NRP1 mod 25.2
COc1ccc(Cl)cc1S(=O)(=O)N1CCN(c2ccc(F)cc2)CC1	CendR NRP1 mod 29
CCOC(=O)c1cc(S(=O)(=O)NC2CCC(C)CC2)cn1C (centres undefined)	PHOSPHO1 inh 64
C=CCC(=O)N1CCC(n2nccc2NC(=O)CCOc2ccccc2)CC1	CendR NRP1 mod 27.8
C#CCOCCOCCOCCNc1nc(N2CCN(C(=O)C([C@@H](C)CC)n3cc(C(N)Cc4ccc(O)cc4)nn3)CC2)nc(N2CCN(C(=O)[C@H](CCC(=O)O)n3cc(C(N)Cc4ccc(O)cc4)nn3)CC2)n1 (some centres undefined)	none
COC(=O)c1ccccc1S(=O)(=O)N1CCC(C(=O)NC2CCCCC2C)CC1 (centres undefined)	none (no result: PHOSPHO1 inh, TPT1 inh, Fh CTSL1 inh)
CCOc1ccc(C2CC(c3ccc(CC)cc3)n3nc(N)nc3N2)cc1 (centres undefined)	PHOSPHO1 inh 62, CendR NRP1 mod 44
COc1cc2c(C#N)c(N3CCN(C)CC3)nc(N)c2c(N)n1	none
Cc1ccc(C(c2c(C)nn(-c3ccccc3)c2N)c2c(C)nn(-c3ccccc3)c2N)cc1	CendR NRP1 mod 30.2
Cc1cc(NC(=O)CCC(=O)N(Cc2ccco2)C2(C(=O)NC3CCCCC3)CCN(C)CC2)no1	none
CC(=O)Nc1ccc(S(=O)(=O)NCCc2cc3ccc(C)c(C)c3[nH]c2=O)cc1	PHOSPHO1 inh 62.6
O=C(N/N=C/c1c[nH]c2ccccc12)C1CC(=O)N(c2ccccc2)C1 (centres undefined)	PHOSPHO1 inh 73
CCO[C@@H]1OC(C(=O)NCc2ccccc2)=C[C@H](c2coc3ccccc3c2=O)[C@H]1CCCO	CendR NRP1 mod 19.5
CCOc1ccc(N2CSC3=C(C#N)C(c4ccco4)CC(=O)N3C2)cc1 (centres undefined)	PHOSPHO1 inh 94.1
COC(=O)c1ccc(Cn2nnc3c(=O)[nH]c(C4CCCN(S(=O)(=O)c5ccc(C)cc5)C4)nc32)cc1 (centres undefined)	none
CN1C(=O)NC(NC(=O)c2ccco2)(C(F)(F)F)C1=O (centres undefined)	none
C[C@@]12C(=O)N(CC3CC3)CC(=O)N1[C@H](/C=C/c1ccccc1)[C@@H]1C(=O)N(c3ccccc3)C(=O)[C@@H]12	CendR NRP1 mod 27.9
Cc1cc(C(=O)N/N=C/c2ccc(C)s2)n[nH]1	CendR NRP1 mod 18.4
CC(=O)Nc1ccc(NC(=O)C(C)N(C)CC(=O)Nc2ccccc2Br)cc1 (centres undefined)	none (no result: TPT1 inh, Fh CTSL1 inh)
COc1ccc(CNS(=O)(=O)c2ccc(OC)cc2)cc1	none
OCC1OC(c2ccc(OCc3ccccc3)cc2OCc2ccccc2)C(O)C1O (centres undefined)	none (no result: PHOSPHO1 inh, TPT1 inh, Fh CTSL1 inh)
N#CCS(=O)(=O)c1ccccc1	CendR NRP1 mod 24
CCO[C@@H]1OC(C(=O)NC2CC2)=C[C@H](C(C)(C)C)[C@H]1CCCO	CendR NRP1 mod 23.1
COCCN(C)Cc1nc(C(c2ccccc2)c2ccccc2)no1	none (no result: PHOSPHO1 inh)
O=C(NNC(=S)Nc1ccccc1)c1cccc(Br)c1	PHOSPHO1 inh 89
Cn1c(Cn2nnc3ccccc32)nnc1SCC(=O)N1c2ccccc2CCc2ccccc21	none
O=C(CSCc1ccc(Br)cc1)NCCc1ccccc1	none (no result: PHOSPHO1 inh)
CCOC(=O)/C=C/C(=O)NNC(=O)c1ccccc1Cl	Fh CTSL1 inh 46
COC(=O)CSc1nc2c(c(=O)[nH]c(=O)n2C)n1CCC(C)C	none
CC(=O)Nc1ccc(/C(C)=N/NS(=O)(=O)c2ccc(C)cc2)cc1	none
Cc1cccc(NC(=O)CSc2nnc(CSc3nc(C)cc(C)n3)o2)c1	none
NC(=O)c1ccc(N=C2C(=O)Nc3ccc([N+](=O)[O-])cc32)cc1	Fh CTSL1 inh 109
Cc1ccccc1-c1n[nH]c(=S)o1	PHOSPHO1 inh 96.1
CC1(C)CN(c2ccsc2C(=O)O)C1=O	Fh CTSL1 inh 26
